Shown is part of a subset that was picked to be rich in hits.
LmPK inh: inhibitors of Leishmania mexicana pyruvate kinase | purified LmPK, Kinase-Glo ATP luminescence, 1 h | Q27686 | hit rate 0.37% among 290,000 | Potency, µM (doses to about 57.5 µM), for inactives: top-dose activity change, negative = inhibition, most hits filed as inhibitors; note: potency is the fitted concentration of half-maximal effect; % is set by controls: 0 for no effect and ±100 for the full control effect
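ATP generated from ADP (0.1 mM) and PEP (0.5 mM) by 0.1 nM LmPK over 1 h at room temperature (pH 7.2 imidazole buffer) was detected by coupled luciferase luminescence. Values were normalized to uninhibited and no-enzyme wells.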
Tb PYK inh: T. brucei pyruvate kinase inhibition. Q57TT1. TbPYK enzyme, Kinase-Glo Plus ATP luminescence, 45 min. Potency, µM (doses to about 76.8 µM), for inactives: at the highest dose activity, negative = inhibition, hits mostly inhibitors. hit rate 0.12% among 410,000; note: potency is the fitted concentration of half-maximal effect; % is set by controls: 0 for no effect and ±100 for the full control effect; nearly all actives have a fitted effect of over 50% in size
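Assay buffer: 50 mM TEA pH 7.2, 100 mM KCl, 10 mM MgCl2, 0.05% BSA, 0.01% Tween-20. Pyruvate kinase from T. brucei plus substrate met compound, then ADP (130 uM final). Luminescence was read post 45 min RT.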
Cycloheximide cs: counter-screen for Shiga toxin inhibitors: cycloheximide protein synthesis inhibition. hit rate 12% among 300,000. cell reporter, cycloheximide protein synthesis inhibition counterscreen. max response, %; in the data active = max response mostly above about 13%, no sharp cut-off; inactive = mostly below about 14%; note: read at 38.3 µM for the half of the compounds with a filed dose; 0% is about no effect
Giardia FBPA inh: inhibitors of Giardia lamblia fructose-1,6-bisphosphate aldolase | A8B2U2 | purified Giardia FBPA | Potency, µM (doses to about 59.6 µM), for inactives: at the highest dose activity, negative = inhibition, actives largely listed as inhibitors | hit rate 0.71% among 290,000 | AID 2451; note: potency is the fitted concentration of half-maximal effect; % is set by controls: 0 for no effect and ±100 for the full control effect; nearly all actives have a fitted effect of over 55% in size
Target sequence (A8B2U2 whole entry, looked up): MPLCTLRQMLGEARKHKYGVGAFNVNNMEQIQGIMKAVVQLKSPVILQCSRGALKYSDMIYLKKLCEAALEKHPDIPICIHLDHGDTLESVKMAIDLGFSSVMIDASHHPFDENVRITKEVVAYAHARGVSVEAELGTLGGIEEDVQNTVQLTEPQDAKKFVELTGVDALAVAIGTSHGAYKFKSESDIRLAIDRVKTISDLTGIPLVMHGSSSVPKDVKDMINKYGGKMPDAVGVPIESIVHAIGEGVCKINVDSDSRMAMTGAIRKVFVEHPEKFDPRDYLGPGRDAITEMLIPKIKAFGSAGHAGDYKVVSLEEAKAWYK
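Giardia FBPA (40 nM reagent) was preincubated 10 min at RT with compound (up to 57.5 uM final), then substrate plus GAPDH/TPI/NAD/arsenate coupling system with diaphorase/resazurin was added; resorufin fluorescence (525/598 nm) was read after 20 min.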
Shiga inhibitor: Shiga toxin inhibition | inhibition, % at 38.7 µM | AID 2315 | hit rate 9.2% among 290,000 | Vero cells, Shiga toxin protein synthesis inhibition reporter; in the data active = inhibition mostly above about 28%, no sharp cut-off; inactive = mostly below about 43%; note: 0% is about no effect
RE007 growth inh: less growth of the S. pombe RE007 Vpr strain; S. pombe RE007 Vpr strain, BacTiter-Glo ATP luminescence, 24 h; Potency, µM (top dose mostly 92.2 µM), for the others: at the top dose activity change, negative = less growth, usual class: inhibitors; hit rate 0.21% among 360,000; AID 651644; active = well fitted falling curve with a large enough effect; inconclusive = small, poorly fitted or top-dose-only effect; inactive = no such curve, though single readings can be large or run the other way; note: potency is the fitted concentration of half-maximal effect; % is set by controls: 0 for no effect and ±100 for the full control effect; nearly all actives have a fitted effect of over 50% in size
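Fission yeast strain RE007, carrying one chromosomally integrated HIV-1 vpr copy, was seeded at OD 0.01 in PMG+AL medium with 23 nL pinned compound. After 24 h at 30 °C and 99% humidity, viability was read by BacTiter-Glo luminescence.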
Starred values were filed as active, the others as inactive; ? = inconclusive; . = no result shown; + = active, no number; [ ] = dose if it differs, or a comment. Unless noted, calls come from the whole dose curve; as a rule, active = well fitted curve in the direction sought with a large enough effect; inconclusive = small, poorly fitted or top-dose-only effect, or another doubt; inactive = no such curve, though single readings can be large; an effect the other way counts as inactive or inconclusive.

SMILES	LmPK inh	Tb PYK inh	Cycloheximide cs	Giardia FBPA inh	Shiga inhibitor	RE007 growth inh
COc1ccc(-c2nc3scc(CCNS(=O)(=O)c4c(C)cc(C)cc4C)n3n2)cc1OC	.	-2.1%	.	.	.	.
CC(C)COC(=O)N1CCCCC1c1cc(C(=O)NCc2cccnc2)no1 (stereo unspecified)	.	-8.7%	.	.	.	0.7%
CCCC(=O)Nc1nc2ccc(NC(=O)c3ccccc3F)cc2s1	6.3%	-0.4%	20.9*	-0.5%	46.9*	10.0%
O=C(Nc1ccc(Cl)cc1)c1ccc(-n2cccn2)c([N+](=O)[O-])c1	-3.4%	0.6%	23.6*	-11.9%	30.2	0.7%
O=C(NCc1ccco1)c1ccc(C(=O)NCc2ccco2)cc1	.	-4.7%	.	.	.	-11.1%
O=C(Nc1ccc(N2CCOCC2)cc1)c1cccc(-n2cnnc2)c1	-12.7%	-7.0%	11.5	.	-7.2	11.6%
O=C1/C(=C\c2cc([N+](=O)[O-])ccc2O)SC(=S)N1Cc1ccc(Cl)cc1	0.8%	-3.4%	-2.1	-0.2%	-3.1	39.8µM*
CC1(C)Oc2ccc(C(=O)Nc3ccccc3)cc2N(CC#N)C1=O	0.0%	3.5%	17.5*	-7.2%	38.1*	7.8%
CCN(c1ccccc1)S(=O)(=O)c1ccc(Cl)c(NC(=O)Nc2ccc(Cl)cc2C#N)c1	3.8%	-1.1%	30.0*	-6.8%	46.7*	1.7%
CCN(c1ccccc1)S(=O)(=O)c1nnc(NC(=O)COc2cccc(C)c2)s1	.	2.9%	.	.	.	.
CC1CN(C(=O)Nc2ccc3c(c2)OCCO3)CC(C)O1 (stereo unspecified)	-2.5%	1.5%	17.9	-7.6%	7.6	17.0%
COCCN(CCOC)C(=O)c1cc2c(=O)n3ccccc3nc2s1	6.5%	-5.8%	33.7*	-20.8%	22.7	-0.3%
Cn1nc(-c2ccccc2)cc1NC(=O)Nc1ccc(C(C)(C)C)cc1	1.5%	4.0%	1.7	-10.8%	17.5	-11.4%
COc1cc(SC)ccc1C(=O)Nc1ccon1	-2.7%	-10.7%	33.7*	0.8%	60.0*	-26.9%
CCCCOc1ccc(C(=S)N2CCC(C(N)=O)CC2)cc1	-1.4%	-11.4%	38.4*	0.1%	104.8*	2.1%
CC(OC(=O)c1ccc(S(C)(=O)=O)c([N+](=O)[O-])c1)C(=O)NC1C2CC3CC(C2)CC1C3 (stereo unspecified)	.	6.9%	.	.	.	.
CCS(=O)(=O)N1Cc2ccccc2CC1C(=O)Nc1ccccc1OC (stereo unspecified)	0.2%	4.2%	9.0	-4.5%	11.8	3.5%
COc1ccccc1CNc1nc(-c2ccco2)nn1C(=O)c1ccccc1[N+](=O)[O-]	.	-9.0%	.	.	.	.
Cc1ccc(C=Nc2ccccc2C(N)=O)cc1	16.0%	-2.3%	46.7*	?	71.0*	-3.0%
COc1ccc(C(=O)Nc2ccc(NC(=O)c3cccs3)cc2)cc1OC	.	1.7%	.	.	.	.
O=C(CCNc1ccc(Cc2ccncc2)cc1)c1cccc([N+](=O)[O-])c1	3.3%	-1.6%	-1.8	1.6%	-15.8	35.5µM*
CC[C@H](C)[C@H](NC(=O)[C@H](CC(=O)O)NC(=O)[C@H](CC(C)C)NC(=O)[C@H](Cc1cnc[nH]1)NC(=O)[C@H](C)NC(=O)[C@H](Cc1ccccc1)NC(=O)[C@H](Cc1ccc(O)cc1)NC(=O)[C@@H](NC(=O)[C@H](C)NC(=O)[C@H](CCC(=O)O)NC(=O)[C@H](CCCCN)NC(=O)[C@H](CC(=O)O)NC(=O)[C@H](CCSC)NC(=O)[C@H](CC(C)C)NC(C)=O)C(C)C)C(=O)N[C@H](C(=O)N[C@@H](Cc1c[nH]c2ccccc12)C(=O)O)[C@@H](C)CC	.	.	-5.4	2.1%	-6.9	.
Cc1[nH]n(-c2ccccc2)c(=S)c1C=Nc1cccc([N+](=O)[O-])c1	-26.8%	3.16µM*	-2.0	?	1.1	12.7%
O=Cc1cn(-c2ccccc2)nc1-c1ccncc1	-2.2%	-3.1%	5.3	0.1%	-2.7	12.8%
Cc1c(NS(=O)(=O)c2cc(C(=O)N(C)Cc3ccccc3)ccc2Cl)c(=O)n(-c2ccccc2)n1C	.	-15.0%	.	.	.	-3.2%
SMILES	LmPK inh	Tb PYK inh	Cycloheximide cs	Giardia FBPA inh	Shiga inhibitor	RE007 growth inh
COc1cccc(NC(=O)C2CCN(C(=O)[C@@H]3Cc4ccccc4CN3C(=O)OC(C)(C)C)CC2)c1	7.5%	-7.4%	14.6	.	12.4	17.1%
O=C(NCc1cccnc1)c1noc2c1CCCC2	-4.8%	8.9%	-0.6	-0.4%	17.5	?
Cc1c(-c2nc(-c3ccc4c(c3)[nH]c(=O)n4C)no2)cccc1[N+](=O)[O-]	.	-3.0%	.	.	.	.
COCCCNC(=O)c1ccc2c(c1)OCO2	-1.5%	-24.2%	22.9*	5.7%	+	5.5%
c1ccc(-c2nc3nc4ccccc4nc3n2Cc2ccco2)cc1	-6.8%	3.2%	81.9*	-14.2%	137.1*	-7.7%
CC(C)NC(=O)C1CCCN(S(=O)(=O)c2ccc3c(ccn3C)c2)C1 (stereo unspecified)	.	-0.7%	.	.	.	.
Cc1ccc(/C=C/C(=O)NC2=NCCS2)cc1	-5.1%	-2.7%	70.3*	3.7%	91.7*	-11.2%
Cc1cccc(N(C(=O)Nc2ccccc2)C2=NCC(C)S2)c1 (stereo unspecified)	1.8%	-1.6%	29.8*	-1.3%	65.5*	2.1%
O=C(CCCC(=O)N1CCN(c2ccccc2F)CC1)N1CCN(c2ccccc2F)CC1	2.2%	-6.1%	3.6	0.1%	-15.1	-1.3%
CC(=O)c1ccc(OCc2cccc(C(F)(F)F)c2)cc1O	-7.2%	-14.8%	29.5*	-1.3%	42.9*	-16.1%
O=C(Nc1cccnc1)Nc1ccc(Br)cc1Cl	-2.0%	-7.1%	28.7*	3.6%	55.8*	-3.5%
O=C(c1ccc2nc(Cc3ccccc3F)oc2c1)N1CC[C@H](O)C1	1.3%	-4.5%	29.5*	6.7%	38.9*	-3.5%
COc1ccc(OC)c(Nc2nc(=O)c3cccnc3s2)c1	2.5%	35.5µM*	3.6	?	6.8	-2.7%
Cc1cc(C)cc(-n2ncc3c2CCCC3NC(=O)c2csnn2)c1 (stereo unspecified)	-5.6%	2.5%	14.3	8.3%	21.6*	6.0%
C[N+](C)(C)CCOP(=O)(O)OP(=O)([O-])OCC1OC(n2ccc(N)nc2=O)[C@H](O)[C@@H]1O (stereo partly specified)	.	0.8%	.	.	.	.
COc1ccc(C(=O)Nc2cccc(-c3cc4ccccc4oc3=O)c2)cc1[N+](=O)[O-]	2.5%	1.9%	-3.0	2.2%	-17.8	6.0%
Clc1ccc(Cn2nnc(-c3ccc(CN4CCOCC4)cc3)n2)cc1	0.3%	-0.3%	0.4	2.1%	-23.7	15.3%
CCc1ccc(O)c(C(=O)c2cnc3cc(-c4ccc(C)cc4)nn3c2)c1	.	1.7%	.	.	.	.
COc1ccc2nc(NC(=O)CS(=O)(=O)c3ccc(C)cc3)sc2c1	-5.0%	-0.9%	4.0	3.0%	5.5	-14.8%
Cc1cc(C)c(NC(=S)N(C)C)cc1C	3.9%	-1.0%	-4.2	-3.5%	36.3	-4.5%
COc1ccc2cc(C(=O)C3CCCN(C(=O)c4ccnn4C)C3)ccc2c1 (stereo unspecified)	-2.4%	2.2%	17.6	5.2%	39.3*	55.5%
